High-throughput results as filed in PubChem.
D2 PAM-1 = HTS Assay for Positive Allosteric Modulators of the Human D2 Dopamine Receptor: Primary Screen for Potentiators; potentiation, % at 10 µM; hit rate 0.34% among 340,000; HEK293 T-REx D2, calcium flux, EC20 dopamine potentiation; AID 485347, 2010;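 active = potentiation over 3 SD above the plate norm, cut at about 30% in these data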; also: 0% is about no effect
Target sequence (P14416 whole entry, looked up): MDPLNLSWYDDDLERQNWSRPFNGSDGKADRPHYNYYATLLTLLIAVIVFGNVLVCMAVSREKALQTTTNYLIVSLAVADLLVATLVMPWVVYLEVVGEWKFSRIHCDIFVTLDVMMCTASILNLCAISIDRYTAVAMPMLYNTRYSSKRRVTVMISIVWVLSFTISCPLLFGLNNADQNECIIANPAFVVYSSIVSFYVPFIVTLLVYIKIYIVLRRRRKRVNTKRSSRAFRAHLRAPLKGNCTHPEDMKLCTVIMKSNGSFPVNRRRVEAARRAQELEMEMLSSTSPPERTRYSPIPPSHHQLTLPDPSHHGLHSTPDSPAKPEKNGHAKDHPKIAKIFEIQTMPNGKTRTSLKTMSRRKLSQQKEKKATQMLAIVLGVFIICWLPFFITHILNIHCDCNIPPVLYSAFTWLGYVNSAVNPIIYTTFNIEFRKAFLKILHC
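Primary screen. Calcium kinetics in induced HEK293 T-REx D2 cells: compound pre-addition 180 s, EC20 dopamine, 180 s more.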
D2 ag-1 = HTS Assay for Allosteric Agonists of the Human D2 Dopamine Receptor: Primary Screen for Agonists; HEK293 T-REx D2 cells, calcium flux agonist mode; activation, % at 2 µM; hit rate 0.53% among 340,000;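 active = activation over 3 SD above normal in the single-dose calcium agonist read, cut at about 30% in these data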; also: 0% is about no effect
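Tetracycline-induced HEK293 T-REx cells with force-coupled D2 receptor, plated overnight at 30 C, loaded with no-wash calcium dye. After a 10 s baseline, compound was pin-added and calcium flux read kinetically for 180 s; calcium rises flagged agonists.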
LDHA inh = qHTS assay for inhibitors of human lactate dehydrogenase; L-lactate dehydrogenase A chain (Homo sapiens), P00338; purified LDHA, NADH/diaphorase-resazurin fluorescence; active compounds read low; activity change, % (values are at about 110 or 230 µM); hit rate 0.15% among 480,000; in the data active = activity change below about -30%; inconclusive = mostly about -25% to -30%;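 also: plate controls were DMSO wells for no effect and wells without enzyme for full effect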
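Human LDH5 (2 nM) was incubated with 0.06 mM NADH and 0.2 mM pyruvate for 5 min at room temperature in Tris pH 7.4. Remaining NADH was coupled through diaphorase/resazurin, and resorufin fluorescence was read at 0 and 20 min.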
D2 antagonist = HTS Assay for Allosteric Antagonists of the Human D2 Dopamine Receptor: Primary Screen for Antagonists. inhibition, % at 10 µM. HEK293 TREx D2 cells, calcium flux, dopamine EC80. hit rate 2% among 340,000; in the data active = inhibition above about 30%; inactive = below that, where a call was filed; also: 0% is about no effect
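Inhibition of EC80 dopamine-driven calcium flux, recorded kinetically, defines activity here; cells are a tetracycline-induced HEK293 T-REx line expressing force-coupled D2.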
D2 ag-2 = Beta-Arrestin HTS for Positive Allosteric Modulators of the Human D2 Dopamine Receptor: Agonists; D(2) dopamine receptor (Homo sapiens), P14416; DiscoveRx PathHunter D2 beta-arrestin, luminescence, 90 min; 100% = 57 uM dopamine signal; activation, % (concentration not given with the values); hit rate 0.084% among 360,000; AID 624465, 2012; in the data active = activation above about 40%; inconclusive = between about 15% and that limit
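DiscoveRx PathHunter D2 beta-arrestin cells (2,100/well) attached overnight, then compound-stimulated 90 min at 37 C in HBSS/10 mM HEPES/0.1% Tween-20 buffer; beta-galactosidase complementation read by luminescence after 1 h at ambient temperature. Dopamine 57 uM final (EC100) as control.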
D2 PAM-2 = Beta-Arrestin HTS for Positive Allosteric Modulators of the Human D2 Dopamine Receptor: Potentiators; D(2) dopamine receptor (Homo sapiens), P14416; potentiation, % (concentration not given with the values); hit rate 0.23% among 360,000; DiscoveRx D2 beta-arrestin cells, luminescence, 90 min; 100% = 57 uM dopamine signal; in the data active = potentiation above about 50%; inconclusive = mostly about 30% to 49%
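D2 cells co-treated with compound plus 50 nM dopamine (EC20) for 90 min at 37 deg C to detect potentiation. Beta-arrestin recruitment was read as enzyme-fragment luminescence after 1 h at ambient temperature. Full response was set by 57 uM dopamine.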
Starred values were filed as active, the others as inactive. Sampled rows, rich in hits. Any-hit rate of the full collection: about 2.1%.

For Clc1ccc(Cl)c(OCCN2CCOCC2)c1 the results were D2 PAM-1 -13.6, D2 ag-1 0.4, LDHA inh -5.7, D2 antagonist 11.3, D2 ag-2 2.5 and D2 PAM-2 -28.2.
For CCN1CCN(Cc2ccc(NC(=O)c3ccc(C)c(NC(=O)c4c[nH]c5cc(C(F)(F)F)ccc5c4=O)c3)cc2C(F)(F)F)CC1 the results were D2 PAM-1 -4.1, D2 ag-1 -0.8, LDHA inh -0.1, D2 antagonist 36.1*, D2 ag-2 -1.9 and D2 PAM-2 0.1.
`Cc1cccc(NS(=O)(=O)c2ccc(-c3ccc(=O)[nH]n3)o2)c1` gave LDHA inh -5.9, D2 ag-2 3.7 and D2 PAM-2 -3.5.
`O=C(CCCCCn1c(=O)[nH]c2ccccc2c1=O)N1CCN(Cc2ccc3c(c2)OCO3)CC1` gave D2 PAM-1 -16.6, D2 ag-1 34.7*, LDHA inh 0.4, D2 antagonist 5.1, D2 ag-2 3.3 and D2 PAM-2 2.4.
Screening COc1ccccc1C(=O)N(CCN(C)C)c1nc2cc(C)cc(C)c2s1 returned D2 PAM-1 -16.8, D2 ag-1 0.3, LDHA inh -2.5, D2 antagonist 38.1*, D2 ag-2 -1.3 and D2 PAM-2 -20.2.
For Cc1nc(N)sc1C(=O)N/N=C/c1ccccc1[N+](=O)[O-] the results were D2 PAM-1 5.5, D2 ag-1 1.2 and D2 antagonist 33.0*.
Screening CN(C(=O)Nc1cccc(Cl)c1)C(c1ccc(Cl)cc1)c1nccn1C (stereo not drawn) returned LDHA inh 9.4.
Screening O=C(NNC(=O)c1ccccc1Cl)c1cccs1 returned D2 PAM-1 32.4*, LDHA inh 2.9, D2 antagonist -6.1, D2 ag-2 -2.9 and D2 PAM-2 -20.8.
`CCOC(=O)N1CCN(S(=O)(=O)c2c(C)cc(C)cc2C)CC1` gave D2 PAM-1 2.6, D2 ag-1 0.3, LDHA inh -4.9, D2 antagonist 54.0*, D2 ag-2 0.8 and D2 PAM-2 -8.3.
For COc1ccc(NC(=O)C2CCC(=O)N2S(=O)(=O)c2ccc(C)cc2)cc1Cl (stereo not drawn) the results were D2 PAM-1 -45.3, D2 ag-1 0.9, LDHA inh -3.7, D2 antagonist 33.6*, D2 ag-2 -0.7 and D2 PAM-2 -14.5.
`CC(C[N+](C)(C)C)OC(=O)C1(c2ccccc2)CCCC1` (stereo not drawn) gave D2 PAM-1 -8.6, D2 ag-1 -0.7, LDHA inh -30.5*, D2 antagonist -0.4, D2 ag-2 -5.8 and D2 PAM-2 -18.3.
CCOc1cccc(/C(O)=C2/C(=O)C(=O)N(CCOC)C2c2ccco2)c1 (stereo not drawn) was read as D2 PAM-1 34.3*, D2 ag-1 0.2, LDHA inh 7.9, D2 antagonist 14.2, D2 ag-2 -0.3 and D2 PAM-2 -25.5.
O=C(O)C/C(=C/c1cc(Br)cs1)c1nc2ccccc2o1 was read as LDHA inh 13.1.
COC(=O)[C@@]1(Cc2ccc(OC)cc2)[C@@H]2C(=CC(=O)[C@H]2CC(=O)C(=O)N2CCCC2)CN1C(=O)c1ccccc1 was read as D2 PAM-1 11.3, D2 ag-1 0.5, LDHA inh 1.7, D2 antagonist 38.0*, D2 ag-2 -0.1 and D2 PAM-2 6.1.
CCOc1ccccc1NC(=O)CSc1nnnn1-c1ccc(C(=O)OC)cc1 was read as D2 PAM-1 8.0, D2 ag-1 -0.6, LDHA inh -6.0, D2 antagonist 49.9*, D2 ag-2 -1.4 and D2 PAM-2 -6.9.
For Cc1ccc(Oc2nc(-c3ccncc3)nc3ccccc23)cc1 the results were LDHA inh -13.7.
Screening CCc1ccc(NC(=O)c2ccc3c(=O)n4c(nc3c2)CCCCC4)cc1 returned D2 PAM-1 -1.3, D2 ag-1 -0.1, LDHA inh -3.3, D2 antagonist 17.7, D2 ag-2 4.5 and D2 PAM-2 -10.0.
Screening CCOc1ccc(C(=O)O/N=C(\N)c2ccc([N+](=O)[O-])cc2)cc1OCC returned D2 PAM-1 2.0, D2 ag-1 0.3, LDHA inh -3.9, D2 antagonist 13.9, D2 ag-2 inconclusive and D2 PAM-2 58.1*.
`O=C(CC1S/C(=N/N=C/c2cccs2)NC1=O)Nc1ccc(Cl)cc1` (stereo not drawn) gave D2 PAM-1 11.0, D2 ag-1 1.4, LDHA inh -7.8, D2 antagonist 43.8*, D2 ag-2 -3.4 and D2 PAM-2 3.8.
`O=C(c1ccco1)N1N=C2CCCCCC2C1(O)C(F)(F)F` (stereo not drawn) gave D2 PAM-1 32.3*, D2 ag-1 -0.7, LDHA inh -6.5, D2 antagonist -4.6, D2 ag-2 -2.7 and D2 PAM-2 1.2.
For Cc1ccccc1C(C)NC(=O)c1cc2ccccc2oc1=O (stereo not drawn) the results were LDHA inh -11.0.
For CN(C)CCCNCC(=O)c1c(-c2ccccc2)n(C)c2ccccc12 the results were D2 PAM-1 6.9, D2 ag-1 0.8, LDHA inh -36.6*, D2 antagonist -20.6, D2 ag-2 -3.0 and D2 PAM-2 -15.6.
CCn1c(=O)c(-c2noc(C(=O)NCc3ccc(C)o3)n2)nn(-c2ccccc2)c1=O was read as LDHA inh -1.4.
`COc1ccc(-n2c(SCC(=O)N3CCc4ccccc43)nc3c(c2=O)SCC3)cc1` gave LDHA inh -6.8.
For O=[N+]([O-])c1c(Nc2ccccc2Cl)cc(Cl)c2nonc12 the results were LDHA inh 33.7.
C/C=C/c1ccc(OCCCCN2CCN(CC)CC2)c(OC)c1 was read as D2 PAM-1 -6.7, D2 ag-1 -0.6, LDHA inh -12.4, D2 antagonist -25.3, D2 ag-2 -1.6 and D2 PAM-2 -20.4.
For CCC1C(=O)N=C(SCC(=O)Nc2cccc3ccccc23)NC1=O (stereo not drawn) the results were D2 PAM-1 -8.8, D2 ag-1 0.2, LDHA inh 24.0, D2 antagonist 5.9, D2 ag-2 -1.2 and D2 PAM-2 4.1.
C=CCN1C(=O)C(CC(=O)O)SC1=Nc1cccc([N+](=O)[O-])c1 (stereo not drawn) was read as D2 PAM-1 9.7, D2 ag-1 0.2, LDHA inh -10.1, D2 antagonist -14.2, D2 ag-2 -3.9 and D2 PAM-2 -7.8.
